For some of these results: Potency and affinity values are given separately.

Holding throughout (parameters): scale not given: direction of the effect not stated beside the values
Assay [1] addresses Protein translocase subunit SecA (Escherichia coli (strain K12)) (UniProt P10408). As to the kind of experiment: Assay to Identify E. coli SecA ATPase Inhibitors. The class given is functional. The following applies: 30 µM.
For assay [2], the target named is T1, Ubiquitin-activating enzyme e1, putative (Leishmania donovani (strain BPK282A1)) (UniProt E9BSI1).
T1 sequence (whole entry): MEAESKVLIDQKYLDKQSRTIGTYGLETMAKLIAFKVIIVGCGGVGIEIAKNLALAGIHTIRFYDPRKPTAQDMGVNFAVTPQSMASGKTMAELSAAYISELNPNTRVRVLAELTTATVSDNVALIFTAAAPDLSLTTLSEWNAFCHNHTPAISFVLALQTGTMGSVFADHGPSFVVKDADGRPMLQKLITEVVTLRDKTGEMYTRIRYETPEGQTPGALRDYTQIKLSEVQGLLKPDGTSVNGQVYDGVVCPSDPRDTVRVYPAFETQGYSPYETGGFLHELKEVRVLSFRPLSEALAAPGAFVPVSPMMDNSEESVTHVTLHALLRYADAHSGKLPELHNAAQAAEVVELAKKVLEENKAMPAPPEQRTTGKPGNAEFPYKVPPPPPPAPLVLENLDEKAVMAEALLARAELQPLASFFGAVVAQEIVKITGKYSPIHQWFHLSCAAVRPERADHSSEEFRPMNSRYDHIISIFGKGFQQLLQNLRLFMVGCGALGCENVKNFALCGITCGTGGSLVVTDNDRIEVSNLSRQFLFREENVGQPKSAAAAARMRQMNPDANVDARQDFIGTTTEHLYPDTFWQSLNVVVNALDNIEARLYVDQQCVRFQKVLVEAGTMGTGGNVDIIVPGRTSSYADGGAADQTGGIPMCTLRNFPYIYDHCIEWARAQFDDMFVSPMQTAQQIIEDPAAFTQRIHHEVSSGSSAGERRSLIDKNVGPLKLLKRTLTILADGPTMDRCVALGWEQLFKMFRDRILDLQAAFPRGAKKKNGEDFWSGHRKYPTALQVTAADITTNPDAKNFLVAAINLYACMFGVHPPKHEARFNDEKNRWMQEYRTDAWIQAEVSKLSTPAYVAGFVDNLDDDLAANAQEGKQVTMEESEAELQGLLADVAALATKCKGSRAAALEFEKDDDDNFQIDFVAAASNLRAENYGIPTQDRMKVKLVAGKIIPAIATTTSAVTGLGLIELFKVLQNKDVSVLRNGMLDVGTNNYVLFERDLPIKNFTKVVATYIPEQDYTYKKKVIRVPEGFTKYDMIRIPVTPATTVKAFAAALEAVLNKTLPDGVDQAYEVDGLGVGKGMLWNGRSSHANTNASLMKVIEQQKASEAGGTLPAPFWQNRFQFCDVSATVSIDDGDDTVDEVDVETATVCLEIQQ
Description: Leishmania donovani Ubiquitin Activating Enzyme (LdE1). The class given is functional. As to conditions: 30 µM.

Assay [3] concerns the target AMP-activated protein kinase, AMPK (Homo sapiens) (UniProt P54646+O43741+P54619+Q9UGJ0+Q9Y478+Q13131+Q9UGI9). Description: AMP-dependent Kinase enzyme assay. An in vitro enzyme assay that detects ADP turnover that is directly proportional to AMPK activity. This uses naive AMPK that is activated during the assay with MK-8722. The following applies: 30 µM. The class given is functional.

Assay [4] concerns the target Sialic acid-binding Ig-like lectin 9 (Homo sapiens) (UniProt Q9Y336). As to the kind of experiment: Hs-Siglec9 ALPHAscreen SOP 20170721. As to conditions: 10 µM. Background: Bead proximity is the source of the signal in Alpha formats.
For assay [5], the system named is Trypanosoma cruzi. As to the kind of experiment: Trypanosoma cruzi phosphomannomutase and mannose-1-phosphate guanylyltransferase assay. The class given is functional. As to conditions: 10 µM.
The target of assay [6] is T2, Arginase-2, mitochondrial (Homo sapiens) (UniProt P78540).
T2 sequence (whole entry): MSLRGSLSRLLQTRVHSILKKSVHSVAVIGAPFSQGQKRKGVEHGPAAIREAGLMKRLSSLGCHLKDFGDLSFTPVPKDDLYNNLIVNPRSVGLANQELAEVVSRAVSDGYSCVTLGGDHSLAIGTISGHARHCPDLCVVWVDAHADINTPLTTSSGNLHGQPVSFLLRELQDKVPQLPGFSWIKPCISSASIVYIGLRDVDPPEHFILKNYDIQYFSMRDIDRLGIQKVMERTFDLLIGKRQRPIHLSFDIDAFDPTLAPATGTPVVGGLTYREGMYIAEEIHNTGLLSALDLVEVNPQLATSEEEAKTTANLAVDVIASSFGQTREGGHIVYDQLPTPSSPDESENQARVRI
As to the kind of experiment: in vitro enzyme assay to detect the production of urea directly proportional to the activity of Arginase II. Note: in the data most compounds retested in dose-response had high values. The class given is functional. As to conditions: 33.3 µM.

Assay [7] deals with T3, Proteasome subunit beta (Trypanosoma cruzi) (UniProt O96673).
T3 sequence (whole entry): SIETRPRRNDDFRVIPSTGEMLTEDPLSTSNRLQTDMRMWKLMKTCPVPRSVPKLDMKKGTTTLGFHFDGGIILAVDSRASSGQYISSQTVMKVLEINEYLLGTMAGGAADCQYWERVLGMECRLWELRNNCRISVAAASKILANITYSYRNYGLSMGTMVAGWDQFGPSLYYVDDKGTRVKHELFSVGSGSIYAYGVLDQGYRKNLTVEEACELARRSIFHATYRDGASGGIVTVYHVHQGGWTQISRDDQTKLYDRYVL
Description: Trypanosoma cruzi proteasome chymotrypsin-like activity (TcProtChymo) assay. Note: in the data most compounds retested in dose-response had high values. Type of assay: functional. The following applies: 9.37 µM.

The species named for assay [8] is Homo sapiens. As to the kind of experiment: To identify inhibition of the IFN signalling (Jak-Stat) pathway via expression of an eGFP reporter gene under the control of an IFN-stimulated response element (ISRE) containing MxA promoter. The class given is functional. As to conditions: 30 µM. Background: In a reporter assay the amount or activity of a reporter protein is the signal.

The target in assay [9] is T4, Tyrosyl-tRNA synthetase, putative (Trypanosoma cruzi (strain CL Brener)) (UniProt Q4DSP6).
T4 sequence (whole entry): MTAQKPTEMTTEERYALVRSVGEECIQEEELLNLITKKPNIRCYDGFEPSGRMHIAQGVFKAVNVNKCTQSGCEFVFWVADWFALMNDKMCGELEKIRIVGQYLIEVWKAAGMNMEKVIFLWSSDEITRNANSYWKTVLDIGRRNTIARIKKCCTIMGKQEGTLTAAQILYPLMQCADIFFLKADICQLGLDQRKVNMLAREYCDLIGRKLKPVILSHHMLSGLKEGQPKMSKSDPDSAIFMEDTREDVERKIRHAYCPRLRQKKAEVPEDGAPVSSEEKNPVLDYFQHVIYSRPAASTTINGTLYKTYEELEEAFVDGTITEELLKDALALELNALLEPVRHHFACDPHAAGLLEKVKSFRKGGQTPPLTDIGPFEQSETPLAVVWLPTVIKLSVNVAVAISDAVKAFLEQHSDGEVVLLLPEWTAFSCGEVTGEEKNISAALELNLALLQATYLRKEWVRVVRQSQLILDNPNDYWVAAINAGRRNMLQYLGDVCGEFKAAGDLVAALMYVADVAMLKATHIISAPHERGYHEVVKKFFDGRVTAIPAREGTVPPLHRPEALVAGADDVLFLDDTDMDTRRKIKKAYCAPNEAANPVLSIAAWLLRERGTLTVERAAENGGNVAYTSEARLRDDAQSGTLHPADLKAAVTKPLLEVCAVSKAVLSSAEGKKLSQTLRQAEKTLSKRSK
Description: Trypanosoma cruzi tyrosyl tRNA synthetase (TcYRS) _High Tyrosine SOP. Note: in the data most compounds retested in dose-response had high values. The class given is functional. As to conditions: 30 µM.

Assay [10] addresses T4, Tyrosyl-tRNA synthetase, putative (Trypanosoma cruzi (strain CL Brener)). Description: Trypanosoma cruzi tyrosyl tRNA synthetase (TcYRS) SOP. The class given is functional. As to conditions: 30 µM.
Assay [11] addresses Chromo domain-containing protein 1 (Saccharomyces cerevisiae (strain ATCC 204508 / S288c) (Baker's yeast)) (UniProt P32657). Description: ScCHD-1 Enzyme Inhibition Assay. Note: in the data most compounds retested in dose-response had high values. The following applies: 30 µM. The class given is functional.

Chain of Sialic acid-binding Ig-like lectin 9 (Homo sapiens) (Q9Y336 whole entry): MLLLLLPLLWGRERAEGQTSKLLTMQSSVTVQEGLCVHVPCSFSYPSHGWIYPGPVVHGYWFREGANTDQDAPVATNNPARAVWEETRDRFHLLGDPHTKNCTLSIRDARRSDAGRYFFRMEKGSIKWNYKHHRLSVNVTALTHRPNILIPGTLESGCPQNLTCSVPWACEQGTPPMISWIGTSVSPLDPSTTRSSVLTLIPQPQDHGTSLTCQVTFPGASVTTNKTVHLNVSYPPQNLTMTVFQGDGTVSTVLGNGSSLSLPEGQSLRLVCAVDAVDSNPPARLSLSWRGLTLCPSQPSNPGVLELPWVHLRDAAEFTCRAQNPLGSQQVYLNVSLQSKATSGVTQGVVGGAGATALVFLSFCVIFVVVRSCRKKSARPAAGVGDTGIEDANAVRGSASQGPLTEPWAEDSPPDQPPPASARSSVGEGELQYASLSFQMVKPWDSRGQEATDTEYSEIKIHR
Chain of Chromo domain-containing protein 1 (Saccharomyces cerevisiae (strain ATCC 204508 / S288c) (Baker's yeast)) (P32657 whole entry, the tested form may be a part): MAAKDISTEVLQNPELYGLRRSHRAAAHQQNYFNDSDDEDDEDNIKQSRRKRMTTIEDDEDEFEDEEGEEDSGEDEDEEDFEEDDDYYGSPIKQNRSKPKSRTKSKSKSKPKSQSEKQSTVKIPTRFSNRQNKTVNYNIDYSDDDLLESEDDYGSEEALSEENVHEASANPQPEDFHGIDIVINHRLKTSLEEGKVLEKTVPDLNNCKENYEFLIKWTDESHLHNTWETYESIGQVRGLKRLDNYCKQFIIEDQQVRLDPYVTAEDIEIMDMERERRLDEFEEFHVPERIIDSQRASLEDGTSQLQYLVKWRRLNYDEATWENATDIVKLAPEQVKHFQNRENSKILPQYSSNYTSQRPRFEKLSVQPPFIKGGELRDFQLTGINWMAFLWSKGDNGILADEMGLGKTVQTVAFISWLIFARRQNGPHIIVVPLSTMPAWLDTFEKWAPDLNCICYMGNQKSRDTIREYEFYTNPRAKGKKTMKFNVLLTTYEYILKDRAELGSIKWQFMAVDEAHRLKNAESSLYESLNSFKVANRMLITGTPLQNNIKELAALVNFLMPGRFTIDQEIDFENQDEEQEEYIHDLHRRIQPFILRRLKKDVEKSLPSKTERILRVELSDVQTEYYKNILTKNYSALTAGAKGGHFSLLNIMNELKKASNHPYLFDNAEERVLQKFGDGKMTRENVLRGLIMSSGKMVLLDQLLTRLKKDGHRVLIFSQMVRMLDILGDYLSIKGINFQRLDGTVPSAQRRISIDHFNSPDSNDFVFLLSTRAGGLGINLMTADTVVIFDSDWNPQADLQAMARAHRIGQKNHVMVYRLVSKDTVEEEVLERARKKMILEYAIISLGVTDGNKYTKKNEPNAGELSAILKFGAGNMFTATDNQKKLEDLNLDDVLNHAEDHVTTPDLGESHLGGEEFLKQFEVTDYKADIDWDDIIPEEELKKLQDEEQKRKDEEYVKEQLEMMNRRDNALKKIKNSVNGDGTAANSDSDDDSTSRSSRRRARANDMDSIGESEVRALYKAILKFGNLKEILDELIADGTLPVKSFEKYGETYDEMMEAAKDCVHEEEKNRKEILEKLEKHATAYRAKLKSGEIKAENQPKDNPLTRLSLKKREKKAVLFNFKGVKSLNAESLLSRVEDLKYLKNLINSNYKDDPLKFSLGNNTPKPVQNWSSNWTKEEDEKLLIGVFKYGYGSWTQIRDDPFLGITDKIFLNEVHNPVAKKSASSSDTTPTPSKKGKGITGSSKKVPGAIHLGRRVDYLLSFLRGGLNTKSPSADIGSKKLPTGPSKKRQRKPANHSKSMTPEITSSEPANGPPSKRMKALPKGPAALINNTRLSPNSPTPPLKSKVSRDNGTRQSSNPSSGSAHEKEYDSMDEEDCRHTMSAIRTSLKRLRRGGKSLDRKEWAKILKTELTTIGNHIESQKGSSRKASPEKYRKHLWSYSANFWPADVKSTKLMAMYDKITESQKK
Chain of Protein translocase subunit SecA (Escherichia coli (strain K12)) (P10408 whole entry): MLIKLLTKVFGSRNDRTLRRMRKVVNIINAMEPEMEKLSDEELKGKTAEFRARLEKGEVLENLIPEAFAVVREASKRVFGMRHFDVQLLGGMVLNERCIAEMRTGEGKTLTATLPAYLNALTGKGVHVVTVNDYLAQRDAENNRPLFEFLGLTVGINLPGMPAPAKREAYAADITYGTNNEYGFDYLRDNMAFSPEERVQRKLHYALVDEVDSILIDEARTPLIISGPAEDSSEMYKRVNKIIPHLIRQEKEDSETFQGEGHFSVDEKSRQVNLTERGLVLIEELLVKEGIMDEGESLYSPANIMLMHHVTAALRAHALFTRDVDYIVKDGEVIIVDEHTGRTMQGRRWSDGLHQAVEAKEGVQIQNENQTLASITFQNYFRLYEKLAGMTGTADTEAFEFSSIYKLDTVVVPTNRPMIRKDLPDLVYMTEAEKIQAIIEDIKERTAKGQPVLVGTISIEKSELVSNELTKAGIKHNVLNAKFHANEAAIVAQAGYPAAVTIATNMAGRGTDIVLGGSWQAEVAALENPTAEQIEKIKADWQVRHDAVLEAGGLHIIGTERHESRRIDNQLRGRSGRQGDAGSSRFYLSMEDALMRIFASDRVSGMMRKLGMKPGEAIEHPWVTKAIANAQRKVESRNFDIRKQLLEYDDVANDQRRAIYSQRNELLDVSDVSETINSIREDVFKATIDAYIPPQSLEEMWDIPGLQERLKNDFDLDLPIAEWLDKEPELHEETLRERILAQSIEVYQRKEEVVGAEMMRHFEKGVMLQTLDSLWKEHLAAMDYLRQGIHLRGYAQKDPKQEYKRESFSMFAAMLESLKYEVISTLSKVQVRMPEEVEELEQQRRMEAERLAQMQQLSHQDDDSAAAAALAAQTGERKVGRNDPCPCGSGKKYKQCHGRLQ

With `CC(C)C(=O)NCc1cccc(N2CCCCC2=O)c1`, the Percent Effect in [1] was -6.2%; in [2] it was 18.2%; in [3], -3.27%; in assay [4], -10.4%; in [5] it was 5.78%; in assay [6], 1.05%. The Percent Effect was 11.7% in [7]; 0.702% in assay [8]; 3.81% in [9]; 21.2% in assay [10]; -12.3% in [11].
For `COC(=O)C(NC(=O)C(C)C)c1cc(F)ccc1F` (stereo not drawn), the Percent Effect in assay [1] is -3.03%; in assay [2], 10.4%; in assay [3], 3.19%; in assay [4], 15.7%; in assay [5] it was -2.43%; in [6] it was 7.12%. The Percent Effect in [7] was 3.38%; in assay [8], 22.8%; in [9], 2.91%; in [10] it was 9.76%; in assay [11], -4.93%.
Take `CN(Cc1ncc[nH]1)CC(c1cccs1)N1CCOCC1` (stereo not drawn): the Percent Effect in assay [1] was -0.354%; in [2], 13.5%; in assay [3], -12.7%; in assay [4] it was -6.28%; in assay [5], 4.92%; in assay [6], -1.29%. Besides, the Percent Effect in assay [7] is 12.4%; in [8], 17.4%; in assay [9] it was 11.9%; in assay [10], 23.2%; in assay [11], -5.94%.
Consider `O=C(NCC1CCOC1)c1csc(-c2ccco2)n1` (stereo not drawn), for which the Percent Effect was -2.71% in assay [1]; 13% in [2]; -3.93% in assay [3]; -0.826% in [4]; 5.24% in assay [5]; -1.07% in [6]. Moreover, the Percent Effect was 13.8% in assay [7]; 13.5% in assay [8]; 7.77% in assay [9]; 21.9% in assay [10]; -8.51% in [11].
For the compound `CCN(CC)C(=O)CCNc1cncc(-n2nc(C)cc2C)n1`, the Percent Effect in assay [1] was -5.54%; in assay [2], 5.41%; in [3], 3.1%; in [4] it was -3.77%; in assay [5] it was -7.92%; in assay [6], 4.71%. The Percent Effect in assay [7] was 13.1%; in assay [8], 6.24%; in assay [9], 2.15%; in assay [10] it was 3.7%; in assay [11], -6.4%.
Take `CCCN(CC1COc2ccccc2O1)C(=O)CCn1cncn1` (stereo not drawn): the Percent Effect in assay [1] is -3.98%; in [2], 13.2%; in [3] it was -1.36%; in assay [4], -1.88%; in assay [5] it was -1.5%; in assay [6] it was -0.383%. The Percent Effect in assay [7] is 8.52%; in assay [8], 0.478%; in assay [9], 7.35%; in assay [10] it was 17.1%; in [11], -2.23%.
Regarding `CC1c2ncc(COc3cccnc3)n2CCN1C(=O)C1=CCCC1` (stereo not drawn), the Percent Effect in [1] was -4.3%; in assay [2], 12%; in [3], -0.286%; in assay [4], 5.22%; in assay [5], -2.75%; in assay [6] it was -1.58%. The Percent Effect was 9.43% in [7]; 16.6% in assay [8]; 7.41% in [9]; 10.3% in assay [10]; -7.55% in assay [11].
In the case of `Cn1ncc2c1C(COCC1CC1)CN(Cc1ccoc1)C2` (stereo not drawn), the Percent Effect in assay [1] is -1.65%; in assay [2], 18.9%; in assay [3], 1.61%; in assay [4] it was -6.93%; in assay [5] it was 2.83%; in assay [6] it was 9.87%. Also, the Percent Effect in [7] is 23.8%; in [8], 27.7%; in [9], 5.41%; in assay [10], 20.5%; in assay [11], 2.77%.

The values above are taken from ChEMBL document CHEMBL3988442, “University of Dundee, Small-Polar-MMV Screening Library” (2021).
